Cy5 interf NS3h: enhances or quenches Cy5 fluorescence in NS3h assay; fluorescence interference ratio at 100 µM; 16,000 tested, 6% active; Cy5-dT15 DNA with NS3h, fluorescence interference; actives lie on both sides; signal over control mean, under 1 quenches;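 active = compound fluorescence over control fluorescence at most 0.8, a quencher, or at least a set upper limit, an enhancer; inactive = ratio between 0.8 and the set upper limit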
NS3h inh CB: hepatitis C NS3 helicase inhibition, primary screen | inhibition, % at 100 µM | NS3h Cy5-dT15 DNA binding, fluorescence polarization | 16,000 tested, 1.6% active | AID 687043;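 active = inhibition above the average over every tested compound plus 3 SD, cut at about 40% in these data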
Large screens that a line does not name were inactive. An excerpt weighted towards active compounds, which were near 6.8% of everything screened.

O=C(NCCOc1ccc(F)cc1)c1ccccc1-c1ccccc1	Cy5 interf NS3h 0.687
CC1CCN(S(=O)(=O)c2ccc(NC(=O)c3ccc(-c4ccccc4)cc3)cc2)CC1	Cy5 interf NS3h 1.4
CCC1=NN(C(=O)c2cccc(C)c2O)C(O)(c2ccc(Br)cc2)C1 (stereo not drawn)	Cy5 interf NS3h 0.77
O=C1CC(c2ccc(Cl)cc2)CC2=C1C(c1ccccc1[N+](=O)[O-])Nc1ccccc1N2 (stereo not drawn)	none
CC(C)C(c1ccc(O)cc1)c1ccc(O)cc1	none
O=C(NC(=S)Nc1ccc(Cl)c(Cl)c1)c1ccco1	none
CC1CCN(Cc2c(O)ccc3ccccc23)CC1	none
O=C(O)CCCCCN1C(=O)C(=O)C(=C(O)c2ccccc2)C1c1ccccc1F (stereo not drawn)	none
C=C(Br)Cn1c(C)nc2ccccc21	none
COCCN1C(=O)/C(=C\c2ccc(-c3cccc([N+](=O)[O-])c3)o2)SC1=S	none
CC(C)CC(NC(c1ccccc1)(c1ccccc1)c1ccccc1)C(=O)O (stereo not drawn)	Cy5 interf NS3h 0.58
CCOC(=O)c1ccc(N2C(=O)CSC23C(=O)Nc2ccccc23)cc1 (stereo not drawn)	none
COc1cc(C(=O)N(CCO)CCO)ccc1OC1OC(COC(C)=O)C(OC(C)=O)C(OC(C)=O)C1OC(C)=O (stereo not drawn)	none
O=C(O)CCC(C(=O)O)N1C(=O)/C(=C\C(Cl)=C/c2ccc([N+](=O)[O-])cc2)SC1=S (stereo not drawn)	Cy5 interf NS3h 0.63
COc1ccc2c(c1)OCC/C2=N/OC(=O)c1cc(OC)c(OC)c(OC)c1	Cy5 interf NS3h 1.2
O=C(Nc1ccccc1)c1ccc(-c2ccccc2)cc1	Cy5 interf NS3h 1.2
COc1ccc(Cc2ccc(OC)cc2)cc1	none
O=C1NC(=O)N(c2ccc(Cl)cc2)C(=O)/C1=C\c1ccc(-c2ccccc2[N+](=O)[O-])o1	none
CNC(=O)C(C)NC(=O)C12CC3CC(CC(C3)C1)C2 (stereo not drawn)	none
CCN(CC)C(=O)c1ccccc1NC(=O)c1ccccc1F	none
Cc1ccc2nc(/C(C#N)=C/c3ccc(-c4ccc(Cl)cc4)o3)[nH]c2c1	Cy5 interf NS3h 0.771
CC(O)c1ccc(NC(=O)c2cnn3c2NC(c2ccc(F)cc2)CC3C(F)(F)F)cc1 (stereo not drawn)	Cy5 interf NS3h 0.48
COc1cc(C(=O)O)c(-n2c(C)ccc2C)cc1OC	Cy5 interf NS3h 1.36
COc1ccc(Br)cc1C(=O)Nc1ccc2oc(-c3ccccc3F)nc2c1	Cy5 interf NS3h 1.21
CCSc1nc2ccccc2n1CC(=O)Nc1c(C)cccc1C	none
O=c1[nH][nH]c(=O)n1/N=C\c1ccccc1O	none
COc1ccc2c(c1)OCC/C2=N/OC(=O)c1ccc(C)cc1	none
CS(=O)(=O)N(CC(=O)Nc1ccc(Cl)c(Cl)c1)c1ccc(Cl)cc1	none
O=C(Nc1ccc(F)c([N+](=O)[O-])c1)C(c1ccccc1)c1ccccc1	none
CCCC(=O)n1nc(C)c2c1CC(C)(C)CC2=O	none
Cc1ccc(C2CC(C(F)(F)F)n3nc(C(=O)Nc4ccc(C(C)O)cc4)cc3N2)cc1 (stereo not drawn)	Cy5 interf NS3h 0.64
Cc1ccc(N2C(=O)NC(=O)/C(=C\c3ccc(O)c(Br)c3)C2=O)cc1	none
O=C1NN(c2ccc(Cl)c(Cl)c2)C(=O)/C1=C/c1ccc(Cl)c([N+](=O)[O-])c1	none
O=C(NCCCNc1ccc([N+](=O)[O-])cc1C(F)(F)F)c1cc(F)c(F)cc1Cl	none
Cc1ccc(C(=O)COC(=O)c2ccccc2)cc1	none
COc1cccc(N2C(=O)/C(=C/c3ccc4c(c3)OCO4)SC2=S)c1	none
O=C(Nc1ccc(F)cc1)c1ccc(-c2ccccc2)cc1	none
Cc1ccccc1N(CC(=O)O)S(=O)(=O)c1ccccc1	none
O=C1NC(=S)N(c2ccc(F)cc2)C(=O)C1=Cc1ccc([N+](=O)[O-])s1	NS3h inh CB 43.3
Cc1nn(C(=O)COc2ccc(Cl)cc2)c(C)c1Sc1ccccc1[N+](=O)[O-]	none
CSc1ccccc1N1C(=O)C2CC(C)=C(C)CC2C1=O (stereo not drawn)	none
O=C(O)c1cccc(N2C(=O)c3ccc(Oc4cccc([N+](=O)[O-])c4)cc3C2=O)c1	none
COc1cccc(OCCNC(=O)Cc2cccc3ccccc23)c1	none
Cc1ccc(C)c(OCCCCN2CCCC2)c1C	Cy5 interf NS3h 0.72
CC(=O)N(/C=C1\Sc2ccccc2C1=O)c1ccc(C)cc1	none
CCOc1cccc(C(=O)Nc2nc3ccc(C)cc3s2)c1	Cy5 interf NS3h 0.69
O=C(O)C(Cc1ccccc1)N1C(=O)/C(=C/C(Cl)=C/c2ccc([N+](=O)[O-])cc2)SC1=S (stereo not drawn)	Cy5 interf NS3h 0.78
O=C(Nc1ccc(Cl)cc1)Nc1nnc(-c2cccc(Br)c2)s1	none
O=C(CN(c1ccc(F)cc1)S(=O)(=O)c1ccccc1)Nc1cccc(C(F)(F)F)c1	none
O=C1NC(=O)C(=Cc2ccccc2OCCOc2ccccc2)C(=O)N1	none
Cc1cccc(-c2nc3cc(NC(=O)COc4ccccc4[N+](=O)[O-])ccc3o2)c1	Cy5 interf NS3h 0.52
CS(=O)(=O)c1ccc2nc(NC(=O)c3ccc([N+](=O)[O-])cc3)sc2c1	none
CCOC(=O)C1=C(O)/C(=C/c2cccc(Br)c2)SC1=Nc1ccccc1	Cy5 interf NS3h 0.66
CC(C)(C)N1C(=O)NC(=O)C(=Cc2ccc([N+](=O)[O-])s2)C1=O	none
O=C(NC(=S)Nc1ccc2oc(-c3ccc(Cl)cc3)nc2c1)c1ccccc1	none
CC(CNC(=O)c1cccs1)c1ccccc1 (stereo not drawn)	none
CCc1ccc(-c2nc3cc(NC(=O)COc4ccccc4[N+](=O)[O-])ccc3o2)cc1	none
O=C(CSc1ccc(Cl)cc1Cl)Nc1ccc(Br)cc1	none
Cc1ccc(C=C2C(=O)NC(=O)N(c3cccc(Cl)c3)C2=O)s1	none
CC(=O)Nc1cc(-c2nc3ccccc3s2)ccc1Cl	Cy5 interf NS3h 0.74
Cc1ccc(C2CC(C(F)(F)F)n3nc(C(=O)N4CCN(c5ccc(F)cc5)CC4)c(Cl)c3N2)cc1 (stereo not drawn)	Cy5 interf NS3h 0.49
Cc1cc(Nc2cccc(O)c2)n2ncnc2n1	Cy5 interf NS3h 0.692
O=C(NCCCO)/C(=C/c1ccc(-c2cccc([N+](=O)[O-])c2)o1)NC(=O)c1ccccc1	Cy5 interf NS3h 0.79
COc1ccc(C2CC(C(F)(F)F)n3ncc(C(=O)N(C)Cc4ccccc4)c3N2)cc1OC (stereo not drawn)	Cy5 interf NS3h 0.6
O=C(COc1ccc2ccc(=O)oc2c1)c1ccc(-c2ccccc2)cc1	none
O=C(COc1ccccc1)Nc1ccc([N+](=O)[O-])cc1	none
O=C(NCCSCc1ccccc1Cl)C(c1ccccc1)c1ccccc1	none
Cc1ccc(N2CN=C(c3ccccc3)NC2=S)cc1	Cy5 interf NS3h 0.75
CC1C(c2ccccc2)NC(c2ccccc2)C(C)C1O (stereo not drawn)	none
COC(=O)c1ccccc1NC(=O)/C=C/c1ccccc1Cl	none
CCC(C(C)=O)C(=O)Nc1ccccc1 (stereo not drawn)	none
CC(C)c1cccc(C(C)C)c1NC(=O)COc1cccc(Br)c1	none
Cc1ccccc1NC(=O)C(=O)NCCc1ccccc1	none
N#C/C(=C\c1ccc(F)cc1)C(=O)NC1CCS(=O)(=O)C1 (stereo not drawn)	none
COC(=O)c1ccc(-c2ccc(/C=C3/SC(=S)N(C)C3=O)o2)cc1	none
COc1ccc(/C=C/C(=O)NC(=S)Nc2ccc(I)cc2)cc1	none
CC(=O)Nc1cccc(-c2nc3ccccc3s2)c1	none

Screening data deposited in PubChem BioAssay by Milwaukee Institute for Drug Discovery.
